{"source": "the supplement of paper PMC5940239"}
{"system": "Madurella mycetomatis MM55", "assay": "percent growth relative to solvent control; higher = less inhibition, active = 20 or less", "conditions": "100 µM; 7 days"}
{"smiles": "O=C(c1[nH]nc2c1CCCC2)N1CCN(Cc2ccc3c(c2)OCO3)CC1", "percent growth": "81.8% (inactive)"}
{"smiles": "COc1ccc(-c2cnc3ccc(NCc4ccc(S(N)(=O)=O)cc4)nn23)cn1", "percent growth": "86.7% (inactive)"}
{"smiles": "CCc1nc2ccc(Cl)cn2c1C(=O)NCc1ccc(N2CCC(c3ccc(OC(F)(F)F)cc3)CC2)cc1", "percent growth": "126% (inactive)"}
{"smiles": "CCOC(=O)c1noc(N)c1-c1ccccc1", "percent growth": "87.2% (inactive)"}
{"smiles": "O=C(NCCN1CCCC1)c1cc(NCCCCN2CCC(F)(F)CC2)nc2ccc(Cl)cc12", "percent growth": "61.8% (inactive)"}
{"smiles": "N#Cc1nc(-c2ccccc2F)oc1NCCc1ccccc1", "percent growth": "56.7% (inactive)"}
{"smiles": "Cc1nn2c(O)c3c(nc2c1-c1ccc(F)cc1)CCCC3", "percent growth": "113% (inactive)"}
{"smiles": "C[C@H]1COc2c(N3CCN(C)CC3)c(F)cc3c(=O)c(C(=O)O)cn1c23", "percent growth": "89.5% (inactive)"}
{"smiles": "N#Cc1ccc(-c2cnc(N)c(-c3ccc(C(N)=O)cc3)n2)cc1", "percent growth": "64.5% (inactive)"}
{"smiles": "Cc1cc(C(=O)Nc2ccc(-c3ccccc3)cc2)no1", "percent growth": "199% (inactive)"}
{"smiles": "CCCCc1ccc(NC(=O)Nc2ccc(O[C@H]3CCCC[C@@H]3N(C)c3ccccc3)c(F)c2)cc1", "percent growth": "122% (inactive)"}
{"smiles": "COc1cccn2c(C(=O)N3CCCCC3)c(C(F)(F)F)nc12", "percent growth": "85.7% (inactive)"}
{"smiles": "O=C(CCC1CCCCC1)Nc1cccc(-c2nnc(-c3ccco3)o2)c1", "percent growth": "96.1% (inactive)"}
{"smiles": "CC(=O)N1CCN(c2ccc(Oc3ccc(Cl)cc3O)cc2)CC1", "percent growth": "102% (inactive)"}
{"smiles": "CC(=O)N(CCN(C(=O)c1ccc(F)cc1)c1ccccc1)c1ccccc1", "percent growth": "48.9% (inactive)"}
